Measured values as given in PubChem BioAssay AID1578 (Sanford-Burnham Center for Chemical Genomics, 2009).
In all, about 290,000 compounds went through this assay and about 3,000 (1%) were called active. This excerpt belongs to a sample that is enriched for actives. Unmarked numbers belong to inactive results. No stated cut-off is given here; in the data, active means inhibition mostly above about 36% (no sharp cut-off); inactive means mostly below about 34%.

test: inhibition of NOD1-driven NF-kB reporter – cell-based, luminescence, uHTS, primary screen (AID 1578); details: NOD1-driven NF-kB luciferase reporter cells, at 4 µM, hits give high values;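 further: HEK-293T reporter cells stimulated with the NOD1 agonist gamma-tri-DAP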

| SMILES | inhibition |
| --- | --- |
| CCC(C(=O)NC1CCCC1)N(C(=O)Cn1nnc(-c2ccc(OC)c(OC)c2)n1)c1cccc(O)c1 (centres undefined) | -30.7% |
| O=C(Nc1ccccc1C(F)(F)F)N1CCCCCC1 | -17.1% |
| Cc1cc(NC(=O)c2ccc(Br)o2)ccc1NC(=O)c1ccco1 | -55.3% |
| O=C(N/N=C/c1ccc(OC(=O)c2cccc(F)c2)cc1)c1cccnc1 | -21% |
| Cc1ccc(OCC(=O)N2CCc3ccccc3C2)cc1 | 4.6% |
| COc1ccc(OCc2ccc(C(=O)O)cc2)cc1 | -70.3% |
| COc1cccc(OC)c1Nc1nc(C)nc2c1nnn2Cc1ccccc1Cl | -33.1% |
| Cc1cc(=O)[nH]c(SCC(=O)Nc2ccc(F)c([N+](=O)[O-])c2)n1 | -19.5% |
| CCCCCCCn1c(NC(=O)CC)nc2ccccc21 | 109% (active) |
| CC(Sc1nc(N)c(NC(=O)c2ccc(Br)o2)c(=O)[nH]1)C(=O)O (centres undefined) | -18.7% |
| COc1ccc(Br)cc1C(=O)NC(=S)Nc1ccc2[nH]c(=O)[nH]c2c1 | -35.1% |
| Cc1cc(C(=O)NCCc2ccccc2)c2cc(F)ccc2n1 | 1.9% |
| Cc1cc(NC(=O)CC(F)(F)F)n(-c2ccccc2)n1 | -13.5% |
| COc1ccc(OC)c(Nc2nc(-c3c(C)nc4ncccn34)cs2)c1 | -9.4% |
| Clc1cncc(Cl)c1N/N=C/c1ccncc1 | 75.3% (active) |
| Cc1cc(C)c(C)c(/C=C(/C#N)C(N)=S)c1C | 14.2% |
| CC(C)C[C@H](NC(=O)c1nc[nH]c1C(=O)NCc1ccccc1)C(=O)OC(C)(C)C | -11.1% |
| O=C(CCl)NCc1cc(-c2ccc(Cl)cc2)no1 | 87.7% (active) |
| O=C(Nc1nc2ccc(F)cc2s1)c1ccccn1 | 107% (active) |
| Cc1nc(N2CCN(c3ccccn3)CC2)c2c(C)c(C(=O)N3CCN(c4cccc(Cl)c4)CC3)sc2n1 | 18% |

| SMILES | inhibition |
| --- | --- |
| CCOC(=O)c1[nH]ncc1CN1CCCC(C(=O)c2cc(Cl)ccc2OC)C1 (centres undefined) | 16.4% |
| CCCC(c1nnnn1Cc1cccs1)N1CCN(C2CCCC2)CC1 (centres undefined) | -49.9% |
| Cc1cc(=O)[nH]c(N=N/C(=N/Nc2ccccc2C)c2ccccc2)n1 | 45.2% |
| Cc1cc(/C=c2\sc3nc4ccccc4n3c2=O)c(C)n1-c1ccc(C(=O)O)cc1 | 20.6% |
| CCN1CCN(CC(=O)Nc2ccc(C)cc2C)C(=O)C1=O | 29.5% |
| COc1ccccc1/C=C/C(C)=O | -47.2% |
| CCOC(=O)c1nn(-c2ccc3c(c2)CCN3C(C)=O)cc1O | -27.8% |
| COc1cc(-c2nnc(SCC(=O)N(Cc3ccccc3)C(C)(C)C)o2)cc(OC)c1OC | 10.5% |
| O=C(Nc1ccc(NC(=O)c2ccccc2Cl)cc1)c1cccnc1 | -48.1% |
| COc1ccc(/C=N/Nc2nncc3ccccc23)cc1 | 0.2% |
| N#Cc1cc2ccccc2nc1SCC(=O)NC1CC1 | -32.4% |
| CCOC(=O)c1cnn(-c2nc3sc4c(c3c(=O)[nH]2)CCCC4)c1N | 63.7% (active) |
| COc1ccc(NS(=O)(=O)c2ccc3oc(SC)nc3c2)cc1 | -2.9% |
| CC(C)(C)c1ccc(-c2noc(-c3ccno3)n2)cc1 | -6.3% |
| CS(=O)(=O)Nc1ccc(C(=O)NCCC2=CCCCC2)cc1 | -9.5% |
| CCOC(=O)c1cc(C(=O)c2cc(Br)ccc2O)coc1=N | -15.1% |
| O=C(NC1CCCC1)c1ncn[nH]1 | -17.9% |
| C/C(=N\Nc1ccc(C(=O)O)cc1)c1ccc(Br)cc1 | 5% |
| CN(C(=O)CCN1C(=O)C(C)(C)Nc2ccccc21)c1ccccc1 | 0.1% |
| CC1CC2(CCCC2)Nc2ccc(F)cc21 (centres undefined) | -2% |

| SMILES | inhibition |
| --- | --- |
| CC1(c2cccc([N+](=O)[O-])c2)CC(C)(C)N(C(=O)c2ccccc2)c2ccccc21 (centres undefined) | 82.6% (active) |
| O=C(COC(=O)CSCC(=O)N1CCCCC1)Nc1ccc(Cl)cc1 | 0% |
| Cn1c(N2CCC(C(N)=O)CC2)nc2c1c(=O)n(Cc1ccc(Cl)cc1)c(=O)n2C | -1.5% |
| Cc1ccc(C(=O)COC(=O)c2cc(Cl)nc3ccccc23)cc1 | -10.7% |
| COc1ccccc1N(C(=O)c1snc(C(N)=O)c1N)C(C(=O)NC1CCCC1)c1ccc(N(C)C)cc1 (centres undefined) | -3% |
| COc1ccc(-n2c(C)cc(/C=C3/SC(=S)N(C)C3=O)c2C)cc1 | -25.3% |
| FC(F)(F)c1ccc(C2NCCc3sccc32)cc1 (centres undefined) | -38.2% |
| COc1ccccc1CNc1ncnc2cc(OC)c(OC)cc12 | -12.1% |
| Cc1cc(OCC(=O)Nc2ccncc2)ccc1Br | 49.9% |
| Nc1ccc(S(=O)(=O)Nc2nccc(/C=C/c3ccc(Cl)cc3)n2)cc1 | 22.2% |
| Cc1cc(/C=C2\SC(=S)NC2=O)c(C)n1-c1cccc(O)c1 | -11.9% |
| COc1ccc(NC(=O)Nc2cccc3ccccc23)c(OC)c1 | 19.9% |
| Cc1cc(Sc2nnc(/N=C/N(C)C)s2)c2ccccc2n1 | 46.4% (active) |
| O=C(N=C1SC2CS(=O)(=O)CC2N1c1ccc(OC(F)(F)F)cc1)C1CC1 (centres undefined) | -27.3% |
| CCCOc1ccc(C(=O)C(CN2CCCC2)c2ccccc2)cc1 (centres undefined) | 31.5% |
| CCCC(=O)OC/C(O)=C(\C#N)c1nc2ccccc2[nH]1 | 105% (active) |
| COc1ccc2c(c1)[nH]c1c(N3CCN(Cc4ccc5c(c4)OCO5)CC3)ncnc12 | 86% (active) |
| Cc1oc(-c2ccccc2Cl)nc1CS(=O)CC(=O)NCc1cccs1 (centres undefined) | -13.9% |
| O=S(=O)(N/N=C\c1c(F)cccc1Cl)c1ccc(Cl)cc1 | -0.4% |
